Common to all, as to experiment: yeast three-hybrid, YBZ-1, SC-Leu-His + 0.5 mM 3-AT, 4 days
What all share (conditions): tags: N-Gal4 AD-HA kept; label: inside an RPR1-promoter hybrid RNA with tandem MS2 sites; ssRNA

In one assay the target is PUM1 PUF domain R5-RYV (Homo sapiens, UniProt Q14671 828-1176, C1007R;R1008Y;Q1011V). The essentials:
(§1)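 A centromeric plasmid in strain YBZ-1 co-expressed Pumilio-1 PUF domain libraries, randomized at the three base-contacting residues of each repeat, with matching RNA elements; the strain carries a LexA–MS2 coat fusion and a HIS3 reporter. After four days on SC-Leu (input) or SC-Leu-His + 0.5 mM 3-AT (selection), the repeat regions were PCR-amplified and Illumina-sequenced. The interaction score is the log change in variant frequency from input to selection, using log2 and a pseudocount of 1 where absent.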

A further assay deals with PUM1 PUF domain R1-NKK (Homo sapiens, UniProt Q14671 828-1176, S863N;R864K;Q867K). The essentials:
as §1

The next assay has as its target PUM1 PUF domain R3-YRC (Homo sapiens, UniProt Q14671 828-1176, C935Y;Q939C). The method in brief: as §1
The target in another assay is PUM1 PUF domain R1-GVK (Homo sapiens, UniProt Q14671 828-1176, S863G;R864V;Q867K). The method in brief:
as §1

The next assay deals with PUM1 PUF domain R4-CPT (Homo sapiens, UniProt Q14671 828-1176, N971C;H972P;Q975T). The essentials:
as §1

In a further assay the target is PUM1 PUF domain R5-WHA (Homo sapiens, UniProt Q14671 828-1176, C1007W;R1008H;Q1011A). The essentials:
as §1

The next assay concerns the target PUM1 PUF domain R5-QCC (Homo sapiens, UniProt Q14671 828-1176, C1007Q;R1008C;Q1011C). The method in brief:
as §1

A further assay concerns the target PUM1 PUF domain R1-KKV (Homo sapiens, UniProt Q14671 828-1176, S863K;R864K;Q867V). The method in brief:
as §1

In the next assay the target is PUM1 PUF domain R5-VHM (Homo sapiens, UniProt Q14671 828-1176, C1007V;R1008H;Q1011M). The method in brief: as §1
The next assay deals with PUM1 PUF domain R4-ANY (Homo sapiens, UniProt Q14671 828-1176, N971A;H972N;Q975Y). The method in brief: as §1

On to “GGCUAGAACUAGUGGAUCCCCCGGCGCCCGGCGGCUCGAGCCCGGGUAAGUGUUAAUAGUCUGCAUGCCGCCGGGCGCCAUGCCUGCAGGUCGACUCUAGAAAACAUG”, for which, in the assay with PUM1 PUF domain R5-RYV, the binding signal was 4.93 log2 enrichment (interaction score).

On to “GGCUAGAACUAGUGGAUCCCCCGGCGCCCGGCGGCUCGAGCCCGGGUAAGUGUAAAUGGUCUGCAUGCCGCCGGGCGCCAUGCCUGCAGGUCGACUCUAGAAAACAUG”, for which the binding signal with PUM1 PUF domain R1-NKK was 3.03 log2 enrichment (interaction score). On to “GGCUAGAACUAGUGGAUCCCCCGGCGCCCGGCGGCUCGAGCCCGGGUAAGUGUAAGUAGUCUGCAUGCCGCCGGGCGCCAUGCCUGCAGGUCGACUCUAGAAAACAUG”, for which the binding signal with PUM1 PUF domain R3-YRC is 4.22 log2 enrichment (interaction score). With “GGCUAGAACUAGUGGAUCCCCCGGCGCCCGGCGGCUCGAGCCCGGGUAAGUGUAAAUCGUCUGCAUGCCGCCGGGCGCCAUGCCUGCAGGUCGACUCUAGAAAACAUG”, the binding signal in the assay with PUM1 PUF domain R1-GVK is 3.43 log2 enrichment (interaction score); with PUM1 PUF domain R1-NKK, 4.39 log2 enrichment (interaction score).

For “GGCUAGAACUAGUGGAUCCCCCGGCGCCCGGCGGCUCGAGCCCGGGUAAGUGUAAAUUGUCUGCAUGCCGCCGGGCGCCAUGCCUGCAGGUCGACUCUAGAAAACAUG”, the binding signal in the assay with PUM1 PUF domain R1-GVK is 2 log2 enrichment (interaction score). With “GGCUAGAACUAGUGGAUCCCCCGGCGCCCGGCGGCUCGAGCCCGGGUAAGUGUACAUAGUCUGCAUGCCGCCGGGCGCCAUGCCUGCAGGUCGACUCUAGAAAACAUG”, the binding signal with PUM1 PUF domain R4-CPT was 1.75 log2 enrichment (interaction score).

“GGCUAGAACUAGUGGAUCCCCCGGCGCCCGGCGGCUCGAGCCCGGGUAAGUGUCAAUAGUCUGCAUGCCGCCGGGCGCCAUGCCUGCAGGUCGACUCUAGAAAACAUG”: the values for the binding signal with PUM1 PUF domain R5-WHA and in the assay with PUM1 PUF domain R5-RYV were 3.04 log2 enrichment (interaction score) and 5.29 log2 enrichment (interaction score), respectively. “GGCUAGAACUAGUGGAUCCCCCGGCGCCCGGCGGCUCGAGCCCGGGUAAGUGUGAAUAGUCUGCAUGCCGCCGGGCGCCAUGCCUGCAGGUCGACUCUAGAAAACAUG”: the binding signal with PUM1 PUF domain R5-RYV is 2.35 log2 enrichment (interaction score); with PUM1 PUF domain R5-QCC, 3.84 log2 enrichment (interaction score). Turning to “GGCUAGAACUAGUGGAUCCCCCGGCGCCCGGCGGCUCGAGCCCGGGUAAGUGUAAAUAGUCUGCAUGCCGCCGGGCGCCAUGCCUGCAGGUCGACUCUAGAAAACAUG”, the binding signal is 2.4 log2 enrichment (interaction score) with PUM1 PUF domain R1-KKV, 2.73 log2 enrichment (interaction score) with PUM1 PUF domain R5-VHM, 1.08 log2 enrichment (interaction score) with PUM1 PUF domain R5-WHA and 1.83 log2 enrichment (interaction score) with PUM1 PUF domain R5-RYV.

Regarding “GGCUAGAACUAGUGGAUCCCCCGGCGCCCGGCGGCUCGAGCCCGGGUAAGUGUAUAUAGUCUGCAUGCCGCCGGGCGCCAUGCCUGCAGGUCGACUCUAGAAAACAUG”, the binding signal is 3.22 log2 enrichment (interaction score) in the assay with PUM1 PUF domain R4-ANY and 3.09 log2 enrichment (interaction score) with PUM1 PUF domain R4-CPT.
